Source: PubChem (National Center for Advancing Translational Sciences (NCATS))
HTT ATP protect: cytoprotection in Huntington HTT-Q103 PC12 cell model; hit rate 0.14% among 230,000; PC12 HTT-Q103 induced, cytoprotection, ATP luminescence, 40 h; Potency, µM (highest dose often 56.4 µM), actives largely listed as activators; active = well fitted curve in the direction sought with a large enough effect; inconclusive = small, poorly fitted or top-dose-only effect, or another doubt; inactive = no such curve, though single readings can be large; an effect the other way counts as inactive or inconclusive; note: nearly all actives have a fitted effect of over 45% in size
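Cells were plated at 1500 per well in phenol red-free DMEM with 5% equine and 5% calf serum. Tebufenozide (100 nM final) and compounds were added, then ATPlite reagent, and luminescence was read.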
HTT aggregate: inhibitors of mutant huntingtin aggregate formation in PC12 cells; Potency, µM (series often up to 46.1 µM), hits mostly inhibitors; hit rate 1.1% among 220,000; PC12 HttQ103-GFP aggregates, Acumen cytometry, 40 h; active = well fitted curve in the direction sought with a large enough effect; inconclusive = small, poorly fitted or top-dose-only effect, or another doubt; inactive = no such curve, though single readings can be large; an effect the other way counts as inactive or inconclusive; note: nearly all actives have a fitted effect of over 60% in size
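Ecdysone-promoter PC12 model expressing HTT exon 1 Q103 fused to GFP, induced by tebufenozide at 100 nM final. Compounds titrated; aggregates sized 1–25 µm scored on a 488 nm laser cytometer.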
LMNA splice mod: modulators of lamin A splicing; HeLa LMNA splicing GFP/RFP minigene ratio, 48 h; Potency, µM (highest dose often 46.1 µM), actives largely listed as inhibitors; hit rate 0.01% among 200,000; active = well fitted inhibition curve with a large enough effect in the signal ratio, with a control signal flat, not every such curve was filed as active; inconclusive = small, poorly fitted or top-dose-only effect, or effect the other way, or a change in a side signal; the % refers to the signal ratio
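Read-out is the ratio of GFP to DsRed2 object intensity, acquired by 488 nm laser-scanning cytometry on HeLa lamin A-EGFP minigene reporter cells. Compound incubation 48 hrs at 37 °C in Opti-MEM with 2% FBS; DMSO 0.5% final.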
KDM4E inh: inhibitors of human JMJD2E histone demethylase; B2RXH2; JMJD2E catalytic domain, FDH-coupled NADH fluorescence (FDH is formaldehyde dehydrogenase); Potency, µM (titrated, usually from 57.1 µM), most hits filed as inhibitors; hit rate 1.6% among 230,000; note: nearly all actives have a fitted effect of over 50% in size
Target sequence (B2RXH2 1-337 limits assumed): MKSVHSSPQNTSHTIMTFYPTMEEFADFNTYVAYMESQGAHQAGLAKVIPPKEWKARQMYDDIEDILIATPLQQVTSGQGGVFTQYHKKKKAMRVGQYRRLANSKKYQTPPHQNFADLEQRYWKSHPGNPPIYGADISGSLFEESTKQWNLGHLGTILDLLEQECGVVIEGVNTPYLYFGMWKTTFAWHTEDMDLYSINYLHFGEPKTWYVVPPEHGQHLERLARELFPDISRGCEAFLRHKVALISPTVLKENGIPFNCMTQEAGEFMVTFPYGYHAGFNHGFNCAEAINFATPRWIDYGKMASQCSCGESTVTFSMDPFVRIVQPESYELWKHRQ
ALDH1A1 block: blocks purified human ALDH1A1 activity | hit rate 7.3% among 220,000 | Potency, µM (top dose mostly 75.3 µM), hits mostly inhibitors | Purified ALDH1A1, NADH fluorescence, propionaldehyde substrate | P00352 | AID 1030
HPGD block: HPGD (human) dehydrogenase inhibition | Potency, µM, hits mostly inhibitors | purified HPGD, NADH fluorescence kinetic, PGE2 substrate | hit rate 4.3% among 150,000
Target sequence (P15428 whole entry, looked up): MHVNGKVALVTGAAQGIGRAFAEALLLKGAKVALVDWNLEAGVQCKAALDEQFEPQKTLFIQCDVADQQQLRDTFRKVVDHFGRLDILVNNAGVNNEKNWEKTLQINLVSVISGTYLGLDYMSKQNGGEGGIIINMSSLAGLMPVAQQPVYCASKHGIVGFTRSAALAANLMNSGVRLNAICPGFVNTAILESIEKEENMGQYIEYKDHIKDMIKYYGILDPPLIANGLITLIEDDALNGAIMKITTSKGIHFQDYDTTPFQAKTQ
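NADH formation kinetics: reaction with 30 uM PGE2 and 1 mM NAD+ (final), 20 nM enzyme, Tris-HCl pH 8 with Tween 20, after 15 min compound preincubation at room temperature. Fluorescence change, last versus first of five reads.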
Each line names hits and unclear results; the compound was inactive in the other large screens. Shown are actives, neighbours in structure and some others; about 9.2% of the full set was active somewhere. Unless noted, calls come from the whole dose curve; as a rule, active = well fitted inhibition curve with a large enough effect (not every such curve was filed as active); inconclusive = small, poorly fitted or top-dose-only effect, or another doubt; inactive = no such curve, though single readings can be large or run the other way.

CCCCC1(Cc2ccc([N+](=O)[O-])cc2)C(=O)N(c2ccccc2)N(c2ccccc2)C1=O	HTT aggregate 10µM, LMNA splice mod inconclusive
CC1C/C(=N\NC(=O)c2ccc([N+](=O)[O-])cc2)CC(C)(C)C1 (stereo not drawn)	none (no result: LMNA splice mod, ALDH1A1 block, HPGD block)
NC(=O)c1ccsc1NC(=O)c1ccc(S(=O)(=O)N2CCCc3ccccc32)cc1	LMNA splice mod inconclusive, KDM4E inh inconclusive, HPGD block inconclusive (no result: HTT ATP protect)
COc1cccc(-c2[nH]nc3c2C(c2ccsc2)C(C#N)=C(N)O3)c1 (stereo not drawn)	HPGD block inconclusive
CCCn1cc(S(=O)(=O)c2ccc(OC)cc2)c(=O)c2cc(F)c(N3CCCCCC3)cc21	none (no result: HTT ATP protect, HTT aggregate, KDM4E inh, ALDH1A1 block, HPGD block)
COc1ccc(NC(=O)Cn2c(=O)oc3cc(S(=O)(=O)N4CCCCCC4)ccc32)cc1OC	none (no result: HTT ATP protect, HTT aggregate, KDM4E inh, ALDH1A1 block, HPGD block)
Cc1cn2c(=O)cc(COC(=O)c3cccc(NC(=O)c4ccccc4Cl)c3)nc2s1	none (no result: HTT ATP protect, HTT aggregate, KDM4E inh, ALDH1A1 block, HPGD block)
O=c1ccc2c(OCCCCc3ccccc3)c3ccoc3cc2o1	LMNA splice mod inconclusive, KDM4E inh inconclusive, ALDH1A1 block inconclusive (no result: HTT aggregate)
CC(C)(C)OC(=O)N1CCC(c2c(C(=O)N3CCN(C(=O)c4ccco4)CC3)cnn2-c2ccc(Cl)cc2)CC1	none (no result: HTT ATP protect, HTT aggregate, KDM4E inh, ALDH1A1 block, HPGD block)
CC1Cc2ccccc2N1S(=O)(=O)c1nnc(NC(=O)c2ccccc2Br)s1 (stereo not drawn)	none (no result: HTT ATP protect, HTT aggregate, KDM4E inh, ALDH1A1 block, HPGD block)
CCN(CC)S(=O)(=O)c1ccc(C(=O)NCc2cccs2)cc1	none
Cc1ccc(/C(O)=C2/C(=O)C(=O)OC2c2ccc(Cl)cc2)cc1 (stereo not drawn)	ALDH1A1 block inconclusive
CC(=O)Nc1cc(C(F)(F)F)ccc1N1CCOCC1	none
Cc1ccc(N(NC(=O)C(O)(c2ccccc2)c2ccccc2)C(=O)CCl)cc1	HTT aggregate 5µM, ALDH1A1 block inconclusive, HPGD block 11µM
COc1cccc(-n2nnnc2S(C)(=O)=O)c1	HTT aggregate 2.51µM, LMNA splice mod inconclusive, ALDH1A1 block 1.26µM, HPGD block 20µM
O=C1C(=O)N(CCO)C(c2ccccc2)/C1=C(\O)c1ccccc1 (stereo not drawn)	none
Cc1cccc(NC(=O)CSc2nnc(CNC(=O)c3ccc(S(=O)(=O)N(C)C)cc3)n2-c2ccccc2)c1	LMNA splice mod inconclusive, ALDH1A1 block 7.08µM
Cc1ccc(CNC(=O)c2ccc(Br)o2)cc1	ALDH1A1 block 16µM, HPGD block 3.2µM
COc1ccc(C)cc1NC(=O)C(OC(=O)C1CC1)c1ccccc1 (stereo not drawn)	ALDH1A1 block 3.98µM (no result: HPGD block)
CC(C)CC(=O)NC(=S)Nc1ccccc1C(F)(F)F	ALDH1A1 block 18µM, HPGD block inconclusive
CC(=O)Oc1ccc2c(=O)c(N3C(=O)c4ccccc4C3=O)c(C)oc2c1	HPGD block 25µM
COc1ccc2[nH]c(C)c(CN3CCCCC3)c(=O)c2c1	KDM4E inh inconclusive, ALDH1A1 block inconclusive
COc1ccccc1N(CC(=O)Nc1ccc2c(c1)OCO2)S(=O)(=O)c1ccccc1	LMNA splice mod inconclusive
Cc1nccn1-c1ccc(C=O)cc1	ALDH1A1 block 20µM (no result: HPGD block)
COc1cccc(/C=N/NC(=O)c2c(C)nc3ccc(Br)cn23)c1O	HTT aggregate 2.2µM, KDM4E inh inconclusive, ALDH1A1 block inconclusive (no result: LMNA splice mod, HPGD block)
O=c1c(Cl)c(Cl)cnn1Cc1ccccc1Cl	LMNA splice mod inconclusive
COc1ccc(C(=O)NC(=S)N(Cc2ccccc2)Cc2ccccc2)cc1	HTT aggregate 10µM, ALDH1A1 block inconclusive
O=C(CSc1nnnn1C1CCCCC1)Nc1ccccc1N1CCOCC1	ALDH1A1 block 28.2µM (no result: LMNA splice mod, HPGD block)
Cc1ccc2c(CC(=O)OC(C)C(=O)NCc3ccc4c(c3)OCO4)coc2c1 (stereo not drawn)	HPGD block 14µM
COP(=O)(OC)OC(c1ccc(Cl)cc1)P(=O)(OC)OC (stereo not drawn)	HTT ATP protect inconclusive (no result: LMNA splice mod)
Nc1nc2[nH]cc(CCc3ccc(C(=O)NC(CCC(=O)O)C(=O)O)cc3)c2c(=O)[nH]1 (stereo not drawn)	none (no result: LMNA splice mod, KDM4E inh, ALDH1A1 block, HPGD block)
COC(=O)CCC(=O)OC1(C)C(=O)C2=CN(Cc3ccccc3)C(c3ccc(OC)cc3)=CC2=C(Br)C1=O (stereo not drawn)	none (no result: HTT aggregate)
CCn1cnc2c(cnn2-c2ccccc2)c1=O	LMNA splice mod inconclusive
CN(C)C(=O)OC1=C(c2ccccc2)Sc2ccccc2-n2cccc21	ALDH1A1 block inconclusive (no result: HTT aggregate, LMNA splice mod, KDM4E inh, HPGD block)
Cc1onc(-c2ccccc2)c1C(=O)NC(=S)Nc1sc2c(c1C#N)CCC(C)C2 (stereo not drawn)	ALDH1A1 block 2.2µM
COC(=O)c1c(NC(=O)Cc2cccs2)sc(C(=O)N2CCCCC2)c1C	HTT aggregate inconclusive, ALDH1A1 block 4.47µM, HPGD block 15.8µM
Cc1ccc(NC2CC(=O)N(Cc3ccccc3)C2=O)cc1 (stereo not drawn)	ALDH1A1 block inconclusive
Cc1ccccc1CNc1ncnc2c1ncn2[C@@H]1O[C@@H](CO)[C@H](O)[C@@H]1O	none (no result: HTT aggregate, LMNA splice mod, KDM4E inh, ALDH1A1 block, HPGD block)
O=C(NC(=S)Nn1cnc2c(cnn2-c2ccccc2)c1=O)c1ccccc1	HTT aggregate inconclusive, ALDH1A1 block 17.8µM
COc1ccc(N(CC(=O)Nc2ccc3c(c2)OCO3)S(=O)(=O)c2ccccc2)cc1	none (no result: HTT ATP protect, HTT aggregate, LMNA splice mod, HPGD block)
O=C1N=C(N2CCc3ccccc3C2)S/C1=C\c1cccc(O)c1	ALDH1A1 block 2.5µM, HPGD block 5µM
CC1(CC(=O)N/N=C/c2cc(Br)c(O)cc2O)OCCO1	LMNA splice mod inconclusive, KDM4E inh 25µM
O=c1c(/C=N/O)c(Nc2ccccc2)nc2ccccn12	ALDH1A1 block inconclusive, HPGD block 0.562µM
O=[N+]([O-])c1ccccc1/C=C/C=N/n1c(-c2ccc(Cl)cc2)n[nH]c1=S	ALDH1A1 block inconclusive, HPGD block 3.2µM
